This note sets out measurements from PubChem BioAssay.

Each structure is given as a SMILES string. Where “and” joins values, the source holds several entries; their conditions need not be identical. Equal entries are not always repeated. Calls of active or inactive are those of the source.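 The calls were made as follows, unless noted: active = thallium flux through the channel raised or lowered by more than 3 SD from vehicle-only wells, actives on both sides; inactive = the rest.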

In general, viability refers to a read-out of living cells in per cent, often relative to untreated cells. As usually defined, the inhibition is the drop in the measured response relative to a control, in per cent.

The nature of experiment [1]: P. berghei load reduction in hepatocytes – cell-based, HepG2, luciferase luminescence, HepG2 viability, primary screen (AID 624349; in the data active = parasite load remaining mostly below about 12%, no sharp cut-off; inactive = mostly above about 10%;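 also: 100% = mean of DMSO negative control wells on the same plate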). The note with it: P. berghei liver stage in HepG2, luciferase luminescence, concentration not given here; parasite load remaining: stronger effect = lower value; viability: measured here: HepG2 viability without parasites.
The nature of experiment [2]: signal quenchers or enhancers, Cy5 substrate/SSB – biochemical, NIH Clinical Collection, E. coli SSB, artefact control for HCV NS3 helicase inhibitor project (AID 743268; call rule not given here). As to conditions: Cy5-oligo bound E. coli SSB, fluorescence interference.
The test system of experiment [3] is Hepatitis C virus NS3 helicase. As to the kind of experiment: blockers of NS3h binding to DNA – biochemical, fluorescence polarization, NIH Clinical Collection, primary screen (AID 743270; call rule not given here). The note with it: NS3 helicase binding to Cy5-dT15 DNA, stronger effect = higher value, concentration not given here.
For experiment [4], the target named is Single-stranded DNA-binding protein (Escherichia coli (strain K12)) (UniProt P0AGE0). As to the kind of experiment: SSB-ssDNA binding inhibitors – biochemical, fluorescence polarization, NIH Clinical Collection, counter-screen for HCV NS3 helicase inhibitor project (AID 743271; in the data active = inhibition above about 28%). The note with it: E. coli SSB-DNA binding, stronger effect = higher value, concentration not given here. (In fluorescence polarisation assays a small probe gives low polarisation when free and higher when bound to something large.)

The nature of experiment [5]: compounds distorting NS3 helicase fluorescence signal – biochemical, NIH Clinical Collection, artefact control for HCV NS3 helicase inhibitor project (AID 743272; call rule not given here;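 also: HCV NS3 helicase with a Cy5 labelled single stranded DNA probe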). As to conditions: fluorescence interference counterscreen, HCV NS3 helicase assay; stronger effect = lower value.
Experiment [6] relates to Neuropilin-2 / VEGF-C interaction (human). In words: small molecules blocking Neuropilin-2/VEGF-C interaction – biochemical, microplate binding format, z-score (AID 743281; call rule not given here). The note with it: microplate NRP2/VEGF-C binding assay; stronger effect = lower value.
Experiment [7] is described as follows: modulation of C. elegans fzo-1 (AID 1259413; call rule not given here;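 also: fzo-1 mutant C. elegans worms in liquid wells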). The note with it: C. elegans fzo-1 modulator screen, mean read-out; stronger effect = higher value.
A further experiment has as its system F380Y. In words: BK channel mutant inhibitors and activators – cell-based, U2OS BacMam, thallium flux, beta subunits, selectivity assay, profiling panel (AID 1259406).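 Also: initial slope of Thallos dye fluorescence rise after thallium is added; log ratio against the mean of 0.3% DMSO vehicle wells on the same plate.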 The note with it: U2OS BacMam BK variants, at 30 µM.
The test system of another experiment is F380Y/beta2Delta. The experiment is described as above. As to conditions: U2OS BacMam BK variants, at 30 µM.
Experiment [8] has as its target Calcium-activated potassium channel subunit alpha-1 (Homo sapiens) + Leucine-rich repeat-containing protein 26 (Homo sapiens) (UniProt Q12791+Q2I0M4). The experiment is described as above. As to conditions: U2OS BacMam BK variants, F380Y/Slo1WT/gamma1, at 30 µM.
A further experiment concerns R275C. The description is as above. The note with it: U2OS BacMam BK variants, at 30 µM.
The next experiment concerns R275C/beta1. The description is as above. As to conditions: U2OS BacMam BK variants, at 30 µM.
In another experiment the test system is R275C/beta2Delta. The experiment is described as above. The note with it: U2OS BacMam BK variants, at 30 µM.
The nature of experiment [9]: viability loss with induced miR-34 in A549 – imaging, A549 dox-inducible miR-34, nuclei and caspase counts, primary screen (AID 1347080;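 active = compounds whose cell count with miR-34 switched on is under 0.7 times the count with it off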). The note with it: A549 miR-34 inducible, Hoechst nuclei count, 48 h.
Experiment [10] can be described thus: galactose survival enhancers in mitochondrial complex I cybrids – cell-based, galactose medium, ATP luminescence, primary screen (AID 1645843;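 active = z-score of at least 1.8 in each of two replicates, scored against plate mean and spread of sample wells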;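 also: positive z means more ATP and so rescue of galactose-driven cybrid death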). The note with it: complex I mutant cybrid cells, 72 h, stronger effect = higher value.
The subject of another experiment is F380Y/beta1. In words: BK channel mutant inhibitors and activators – cell-based, U2OS BacMam, thallium flux, beta subunits, selectivity assay, profiling panel (AID 1259406).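 Also: initial slope of Thallos dye fluorescence rise after thallium is added; log ratio against the mean of 0.3% DMSO vehicle wells on the same plate.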 As to conditions: U2OS BacMam BK variants, at 30 µM.
The subject of a further experiment is F380Y/beta4. The description is as above. The note with it: U2OS BacMam BK variants, at 30 µM.
In a further experiment the test system is R275C/beta4. The experiment is described as above. The note with it: U2OS BacMam BK variants, at 30 µM.
The subject of a further experiment is R275C/Slo1WT/beta2. Described as above. As to conditions: U2OS BacMam BK variants, at 30 µM.
The mark [11] stands for this setting: stronger effect = lower value, cell number ratio, induced over uninduced.
The mark [12] stands for this setting: measured here: relative caspase fold change +Dox/-Dox.
Setting [13] is: measured here: total cells with miR-34 induction, stronger effect = lower value.
Setting [14] is: measured here: total cells without miR-34 induction.

Sequence of Calcium-activated potassium channel subunit alpha-1 (Homo sapiens) + Leucine-rich repeat-containing protein 26 (Homo sapiens) (Q2I0M4 whole entry, looked up, one chain of several): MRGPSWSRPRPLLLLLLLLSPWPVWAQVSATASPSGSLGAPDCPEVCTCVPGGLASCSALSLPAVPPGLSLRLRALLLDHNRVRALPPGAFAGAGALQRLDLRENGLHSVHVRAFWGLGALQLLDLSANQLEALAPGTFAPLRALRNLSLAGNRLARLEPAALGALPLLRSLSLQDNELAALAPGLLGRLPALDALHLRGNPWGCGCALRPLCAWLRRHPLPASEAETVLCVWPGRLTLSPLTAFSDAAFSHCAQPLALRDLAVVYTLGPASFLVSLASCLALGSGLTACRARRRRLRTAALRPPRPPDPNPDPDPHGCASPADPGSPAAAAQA

With `CO[C@H]1O[C@@H]2O[C@@]3(C)CC[C@H]4[C@H](C)CC[C@@H]([C@H]1C)[C@@]24OO3`, the parasite load remaining in experiment [1] is 32% (inactive). In experiment [1], the viability is 66.6%. In addition, the fluorescence ratio was 1.02 (inactive) in experiment [2] and 1 (inactive) in [5]. The figures for the inhibition in experiment [3] and in experiment [4] were -1.97% (inactive) and -3.54% (inactive), respectively. In [6], the z-score is -0.742 (inactive). The mean signal in [7] was 291 (inactive). The log fold change Tl+ flux was -0.0298 (inactive) with F380Y; -0.0746 (active) in the experiment with F380Y/beta2Delta; -0.00699 (inactive) in experiment [8]; 0.0256 (inactive) in the experiment on R275C; -0.0131 (inactive) with R275C/beta1; -0.00466 (inactive) in the experiment with R275C/beta2Delta.
On to `CN(C)CC/C=C1/c2ccccc2COc2ccccc21`, for which the parasite load remaining in [1] was 72.1% (inactive) and 22.2% (inactive) and 49.1% (inactive). Moreover, the viability in experiment [1] is 73% and 104% and 60.2%. Moreover, the fluorescence ratio was 0.97 (inactive) in [2] and 0.93 (inactive) in experiment [5]. Further, the inhibition in experiment [3] was -1.98% (inactive); in [4] it was -0.1% (inactive). Moreover, the z-score in experiment [6] was -0.308 (inactive); in experiment [10], -0.705 (inactive). The fold change was 0.906 (inactive) and 0.927 (inactive) in [9] (setting [11]); 1.31 and 1.98 in [9] (setting [12]). The cell count was 8570 and 9810 in experiment [9] (setting [13]); 9460 and 10600 in experiment [9] (setting [14]). Besides, the log fold change Tl+ flux in the experiment with F380Y is 0.124 (active); in the experiment on F380Y/beta2Delta, 0.0845 (active); in experiment [8], 0.0355 (inactive); in the experiment on R275C, 0.0343 (inactive); in the experiment with R275C/beta1, 0.0624 (inactive); in the experiment on R275C/beta2Delta it was 0.0478 (inactive).
Consider `C[C@H]1O[C@@H](O[C@H]2[C@@H](O)C[C@H](O[C@H]3[C@@H](O)C[C@H](O[C@H]4CC[C@@]5(C)[C@H](CC[C@@H]6[C@@H]5C[C@@H](O)[C@]5(C)C(C7=CC(=O)OC7)CC[C@]65O)C4)O[C@@H]3C)O[C@@H]2C)C[C@H](O)[C@@H]1O` (stereo partly specified), for which the parasite load remaining in [1] was -5.28% (inactive). Moreover, in experiment [1], the viability turned out to be 8.28%. Besides, the fluorescence ratio is 0.93 (inactive) in experiment [2] and 0.99 (inactive) in experiment [5]. For the same compound, the inhibition in [3] was -1.36% (inactive); in [4], 4.86% (inactive). For the same compound, the fold change was 0.475 (active) in experiment [9] (setting [11]) and 1.15 in experiment [9] (setting [12]). Also, the cell count stood at 266 in experiment [9] (setting [13]) and 560 in experiment [9] (setting [14]). Moreover, the z-score in experiment [10] was -0.815 (inactive). For the same compound, the log fold change Tl+ flux in the experiment on F380Y is -0.0279 (inactive); with F380Y/beta1, 0.0633 (inactive); in the experiment on F380Y/beta2Delta it was 0.00458 (inactive); in the experiment with F380Y/beta4, -0.0566 (inactive); in experiment [8], -0.00567 (inactive); in the experiment with R275C, -0.0269 (inactive). Further, the log fold change Tl+ flux in the experiment with R275C/beta1 was -0.0167 (inactive); in the experiment on R275C/beta2Delta, -0.0151 (inactive); in the experiment on R275C/beta4 it was -0.0475 (inactive); in the experiment with R275C/Slo1WT/beta2, 0.0268 (inactive).
For `C=CC1=C(C(=O)O)N2C(=O)[C@@H](NC(=O)C(=NOCC(=O)O)c3csc(N)n3)[C@H]2SC1`, the parasite load remaining in [1] was 68.9% (inactive). Also, in [1], the viability is 69.9%. For the same compound, the fluorescence ratio in [2] was 1.01 (inactive); in [5], 0.95 (inactive). Further, the inhibition is 27.7% (active) in experiment [3] and 94.9% (active) in experiment [4]. Also, the log fold change Tl+ flux with F380Y was 0.0111 (inactive); in the experiment with F380Y/beta1, -0.0102 (inactive); in the experiment with F380Y/beta2Delta it was 0.02 (inactive); in the experiment on F380Y/beta4, 0.0293 (inactive); in experiment [8] it was 0.111 (active); in the experiment with R275C, -0.011 (inactive). Moreover, the log fold change Tl+ flux in the experiment with R275C/beta1 was -0.021 (inactive); with R275C/beta2Delta it was 0.0194 (inactive); in the experiment with R275C/beta4 it was 0.0168 (inactive); in the experiment with R275C/Slo1WT/beta2, 0.00126 (inactive).
Regarding `CO[C@H]1C=CO[C@@]2(C)Oc3c(C)c(O)c4c(O)c(c(C=NN5CCN(C6CCCC6)CC5)c(O)c4c3C2=O)NC(=O)C(C)=CC=C[C@H](C)[C@H](O)[C@@H](C)[C@@H](O)[C@@H](C)[C@H](OC(C)=O)[C@@H]1C`, the parasite load remaining in experiment [1] is 21.3% (inactive). Further, the viability in experiment [1] came out at 65.4%. For the same compound, the log fold change Tl+ flux in the experiment with F380Y is 0.118 (active); with F380Y/beta1 it was -0.0391 (inactive); with F380Y/beta2Delta, 0.0273 (inactive); with F380Y/beta4, 0.177 (active); in experiment [8], 0.0556 (inactive); in the experiment with R275C, -0.0706 (inactive). Moreover, the log fold change Tl+ flux with R275C/beta1 was 0.0996 (active); in the experiment on R275C/beta2Delta, 0.0465 (inactive); in the experiment with R275C/beta4, 0.28 (active); in the experiment with R275C/Slo1WT/beta2, 0.00833 (inactive).
